Sampled rows, rich in hits. Any-hit rate of the full collection: about 1.4%.
GLD-1 TGE inh – GLD-1/TGE RNA complex disruptors, primary screen, biochemical, fluorescence polarization; purified GLD-1 + fluorescein TGE RNA; inhibition, % at 5.96 µM; 320,000 compounds, 0.44% hits;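 active = percent inhibition above a per-plate cutoff, the plate mean of test compounds plus 3 SD, cut at about 30% in these data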
MCL1-BIM inh – inhibitors of MCL1 binding to BIM-BH3, primary screen, biochemical, fluorescence polarization; Induced myeloid leukemia cell differentiation protein Mcl-1 (Homo sapiens), Q07820; GST-MCL1 / FITC-Bim-BH3 fluorescence polarization; inhibition, % at 10.9 µM; 320,000 compounds, 0.68% hits; AID 2057, 2009;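 active = inhibition above the mean inhibition of all tested compounds plus 3 SD, set per campaign, cut at about 40% in these data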;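 note: higher means more loss of mP so more displacement of Bim peptide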
Bcl-xL primary – inhibitors of human Bcl-xL, primary screen, biochemical, fluorescence polarization, HTS. inhibition, % at 10.9 µM. AID 2129, 2009. 320,000 compounds, 0.7% hits. Bcl-2-like protein 1 (Homo sapiens), Q07817. GST-Bcl-xL / FITC-Bim BH3 peptide fluorescence polarization;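 active = inhibition above the mean of all tested compounds plus 3 SD, cutoff set per campaign, cut at about 30% in these data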;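 note: inhibitors lower millipolarization by displacing the labeled peptide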
eLon inh – inhibitors of E. coli Lon protease, primary screen, biochemical, fluorescence polarization; inhibition, % at 7.94 µM; AID 602123, 2011; 360,000 compounds, 0.42% hits; P0A9M0; purified E. coli Lon protease; in the data active = inhibition above about 13%, passing the limit was not always enough
MEX-5 binding – MEX-5 zinc finger RNA-binding disruptors – biochemical, C. elegans, fluorescence polarization, MLPCN library, primary screen | Zinc finger protein mex-5 (Caenorhabditis elegans), Q9XUB2 | MEX-5/FITC-TCR2 RNA binding; hits give low values | activity score (negative = inhibition of binding), % at 10 µM | 300,000 compounds, 0.38% hits;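 active = inhibition past about -25% in most replicates, and total fluorescence under double the plate's negative control median, limit read from the data; inconclusive = replicates evenly split on the limit, or fluorescence at least double controls; inactive = too little inhibition in most replicates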
Target sequence (Q9XUB2 whole entry, looked up): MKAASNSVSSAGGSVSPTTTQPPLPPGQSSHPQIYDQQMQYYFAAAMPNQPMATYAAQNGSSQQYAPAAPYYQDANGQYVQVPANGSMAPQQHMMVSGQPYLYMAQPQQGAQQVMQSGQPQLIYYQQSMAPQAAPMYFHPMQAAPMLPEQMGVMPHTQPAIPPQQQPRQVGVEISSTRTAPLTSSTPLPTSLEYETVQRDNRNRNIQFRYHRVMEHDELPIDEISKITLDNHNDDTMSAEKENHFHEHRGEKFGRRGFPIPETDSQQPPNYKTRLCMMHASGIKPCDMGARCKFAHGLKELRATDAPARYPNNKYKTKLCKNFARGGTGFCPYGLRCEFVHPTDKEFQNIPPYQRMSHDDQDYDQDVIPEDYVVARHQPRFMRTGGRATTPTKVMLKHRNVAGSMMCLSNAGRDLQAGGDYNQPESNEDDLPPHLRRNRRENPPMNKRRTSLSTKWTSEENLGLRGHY
Bcl-xL conf – Bcl-xL inhibitors blocking Bim BH3 binding, confirmation, counter-screen for MCL1 inhibitor project, biochemical, fluorescence polarization; 1,700 compounds, 54% hits; inhibition, % at 10.9 µM; shares compounds with MCL1-BIM inh; GST-Bcl-xL / FITC-Bim BH3 peptide FP binding;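 active = inhibition above a cutoff equal to the mean inhibition of all tested compounds plus 3 SD, cut at about 30% in these data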
MCL1 inh confirm – inhibitors of MCL1 binding to BIM-BH3, confirmation, biochemical, fluorescence polarization, triplicate | 1,700 compounds, 61% hits | inhibition, % at 10.9 µM | GST-MCL1 / FITC-Bim-BH3 fluorescence polarization | shares compounds with MCL1-BIM inh | AID 2168, 2009;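 active = inhibition above the average of all tested compounds plus 3 SD, cut at about 40% in these data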
Numbers stand for hits.

Screening O=C(CN1CCN(S(=O)(=O)c2ccc(F)cc2)CC1)Nc1ccc(F)cc1F returned GLD-1 TGE inh inactive, MCL1-BIM inh 174.4, Bcl-xL primary inactive, eLon inh inactive, MEX-5 binding inactive, Bcl-xL conf inactive and MCL1 inh confirm inactive.
Screening O=C(O)c1cccc(-n2cccc2/C=C/[N+](=O)[O-])c1 returned GLD-1 TGE inh inactive, MCL1-BIM inh 72, Bcl-xL primary 44, eLon inh inactive, MEX-5 binding -36, Bcl-xL conf 41 and MCL1 inh confirm 58.
Screening O=C(COC(=O)c1ccc([N+](=O)[O-])s1)Nc1ncc(C(F)(F)F)cc1Cl returned GLD-1 TGE inh inactive, MCL1-BIM inh active, Bcl-xL primary inactive, eLon inh inactive, MEX-5 binding inactive, Bcl-xL conf inactive and MCL1 inh confirm inactive.
`NC(=O)c1ccc(SCC(=O)OCC(=O)NCC2CCCCC2)c([N+](=O)[O-])c1` gave GLD-1 TGE inh inactive, MCL1-BIM inh inactive, Bcl-xL primary inactive, eLon inh inactive and MEX-5 binding inactive.
Screening O=[N+]([O-])c1ccc(/C=N/n2cnc3ccccc32)s1 returned GLD-1 TGE inh inactive, MCL1-BIM inh 72, Bcl-xL primary 52, eLon inh inactive, MEX-5 binding -41, Bcl-xL conf 71 and MCL1 inh confirm 76.
`COCCn1c(SCC(=O)N2CCCC2=O)nc2sc(C)c(C)c2c1=O` gave GLD-1 TGE inh inactive, MCL1-BIM inh 75.9, Bcl-xL primary inactive, eLon inh inactive, MEX-5 binding inactive, Bcl-xL conf inactive and MCL1 inh confirm inactive.
Screening CN(CC(=O)Nc1cccc(F)c1)C(=O)c1ccc(N2CCCCC2)c([N+](=O)[O-])c1 returned GLD-1 TGE inh inactive, MCL1-BIM inh inactive, Bcl-xL primary inactive, eLon inh inactive and MEX-5 binding inactive.
Screening O=C(Nc1ccc(Br)cc1F)c1nc[nH]c1C(=O)N1CCc2ccccc2C1 returned eLon inh inactive.
Cc1cc2n(c1)CCn1c(C)ccc1-2 was read as GLD-1 TGE inh inactive, MCL1-BIM inh 99, Bcl-xL primary 78, MEX-5 binding inactive, Bcl-xL conf 92 and MCL1 inh confirm 135.
`CCOC(=O)C1CCN(C(=O)c2cc3c(=O)n4ccccc4nc3n2C)CC1` gave GLD-1 TGE inh inactive, MCL1-BIM inh 85, Bcl-xL primary 67, eLon inh inactive, MEX-5 binding inactive, Bcl-xL conf inactive and MCL1 inh confirm inactive.
`O=C(c1ccc(Cl)cc1)[C@@H]1[C@@H]2C(=O)N(c3ccc(Cl)cc3)C(=O)[C@@H]2C2c3ccccc3C=NN21` (some centres not stated) gave GLD-1 TGE inh inactive, MCL1-BIM inh inactive, Bcl-xL primary inactive, eLon inh inactive and MEX-5 binding inactive.
`Cc1nnc(SCC(=O)Nc2sccc2C#N)s1` gave GLD-1 TGE inh inactive, MCL1-BIM inh 53, Bcl-xL primary inactive, eLon inh inactive, MEX-5 binding inactive, Bcl-xL conf inactive and MCL1 inh confirm inactive.
`O=C(O)c1cccc(S(=O)(=O)Nc2ccc([N+](=O)[O-])cc2O)c1` gave GLD-1 TGE inh inactive, MCL1-BIM inh inactive, Bcl-xL primary inactive, eLon inh inactive and MEX-5 binding inactive.
`O=C(O)C1Sc2[nH]c(=O)sc2C2c3cc(Cl)ccc3OC(=O)C12` (configuration not stated) gave GLD-1 TGE inh inactive, MCL1-BIM inh inactive, Bcl-xL primary inactive, eLon inh inactive and MEX-5 binding inactive.
C(=C\c1ccccn1)/c1ccccn1 was read as GLD-1 TGE inh inactive, MCL1-BIM inh inactive, Bcl-xL primary inactive, eLon inh inactive and MEX-5 binding inactive.
Screening CCOC(=O)C1=C(C)NC(C)=C(C(=O)OCC)C1C(=O)OCC(=O)N(C)C returned GLD-1 TGE inh inactive, MCL1-BIM inh inactive, Bcl-xL primary inactive, eLon inh inactive and MEX-5 binding inactive.
COc1cc(F)ccc1-c1csc(C(C)(O)c2ccccc2)n1 (configuration not stated) was read as eLon inh inactive.
Screening CCCc1cc(=O)oc2c3c(c(Cl)cc12)OCN(CCCO)C3 returned GLD-1 TGE inh 48, MCL1-BIM inh 89, Bcl-xL primary 76, MEX-5 binding inactive, Bcl-xL conf 55 and MCL1 inh confirm 82.
For Cc1ccc([N+](=O)[O-])cc1-c1ccc(/C=C(\C#N)c2[nH]nc(N)c2C#N)o1 the results were GLD-1 TGE inh inactive, MCL1-BIM inh 48.6, Bcl-xL primary inactive, eLon inh inactive, Bcl-xL conf 53.7 and MCL1 inh confirm 83.6.
Screening O=C(/C=C/c1ccc(Cl)c([N+](=O)[O-])c1)Nc1ccc(N2CCCC2)cc1 returned GLD-1 TGE inh inactive, MCL1-BIM inh 47, Bcl-xL primary inactive, eLon inh inactive, MEX-5 binding inactive, Bcl-xL conf inactive and MCL1 inh confirm 43.
`COc1cc2c3nnc(-c4ccc(F)cc4)c-3cn(Cc3cccc(C)c3)c2cc1OC` gave GLD-1 TGE inh 50, MCL1-BIM inh 99, Bcl-xL primary 96, eLon inh inactive, MEX-5 binding inconclusive, Bcl-xL conf 85 and MCL1 inh confirm 90.
For O=C1ON=C(c2cccc([N+](=O)[O-])c2)/C1=C/c1ccc(O)cc1 the results were GLD-1 TGE inh inactive, MCL1-BIM inh inactive, Bcl-xL primary inactive, eLon inh inactive and MEX-5 binding inactive.
Screening C[C@H](NC(=O)C1CC(=O)N(c2ccc3c(c2)OCO3)C1)C(=O)NC1CCCC1 (some centres not stated) returned GLD-1 TGE inh inactive, MCL1-BIM inh inactive, Bcl-xL primary inactive, eLon inh inactive and MEX-5 binding inactive.
For Cc1ccc(-n2c(C)nc3c(cnn3-c3ccc(F)cc3)c2=O)cc1C the results were GLD-1 TGE inh inactive, MCL1-BIM inh inactive, Bcl-xL primary inactive, eLon inh inactive and MEX-5 binding inactive.
COc1cc(C(=O)Nc2cc(S(C)(=O)=O)ccc2Cl)ccc1OCC(=O)N1CCOCC1 was read as GLD-1 TGE inh inactive, MCL1-BIM inh inactive, Bcl-xL primary inactive and eLon inh inactive.
`COc1cc2c3nnc(-c4ccc(F)cc4)c-3cn(Cc3cccc(F)c3)c2cc1OC` gave GLD-1 TGE inh inactive, MCL1-BIM inh 85, Bcl-xL primary 76, eLon inh inactive, MEX-5 binding inconclusive, Bcl-xL conf 82 and MCL1 inh confirm 87.

Screening data from PubChem BioAssay.
